PI5P4Ka inh: qHTS for Inhibitors of phosphatidylinositol 5-phosphate 4-kinase (PI5P4K); Phosphatidylinositol 5-phosphate 4-kinase type-2 alpha (Homo sapiens), P48426; 1.2% of 330,000 active; PI5P4Kalpha enzyme, ADP-Glo luminescence, 60 min; active compounds read low; max response, %; active means max response of -50% or lower; inconclusive means between -30% and -50%; inactive means -30% or higher; further: value at the top dose of about 77 µM
Target sequence (P48426 whole entry, looked up): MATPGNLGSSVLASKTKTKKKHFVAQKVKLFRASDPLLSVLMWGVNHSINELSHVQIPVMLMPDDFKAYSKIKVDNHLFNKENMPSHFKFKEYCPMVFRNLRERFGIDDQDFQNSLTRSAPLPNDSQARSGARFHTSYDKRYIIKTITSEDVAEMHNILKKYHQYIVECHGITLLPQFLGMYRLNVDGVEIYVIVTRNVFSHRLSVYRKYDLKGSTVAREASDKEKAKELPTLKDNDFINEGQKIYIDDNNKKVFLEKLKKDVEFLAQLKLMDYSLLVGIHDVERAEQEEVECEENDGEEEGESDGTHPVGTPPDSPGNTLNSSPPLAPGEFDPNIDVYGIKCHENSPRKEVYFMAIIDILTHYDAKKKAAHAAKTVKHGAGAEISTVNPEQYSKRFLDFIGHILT
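Compounds were pin-transferred onto PI5P4Kalpha and substrate in HEPES pH 7.4 buffer with EGTA, CHAPS and 5% DMSO. ATP (5 microM final) started the reaction, which ran 60 minutes at room temperature before ADP-Glo detection.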
Pol kappa inh: qHTS for Inhibitors of Polymerase Kappa. DNA polymerase kappa (Homo sapiens), Q9UBT6. purified Pol kappa, fluorescent DNA synthesis assay, 10 min. Potency, µM (titrated, usually from 107 µM), hits mostly inhibitors. 0.53% of 400,000 active. AID 588579, 2011
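Kinetic fluorescence screen: compound preincubated 15 min RT with 10 nM enzyme; 50 nM substrate (final) initiates; reads at 0/10 min.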
Pol iota inh: qHTS for Inhibitors of Polymerase Iota | Potency, µM (titrated, usually from 115 µM), most hits filed as inhibitors | Pol iota fluorescent replication assay, 10 min | 1% of 390,000 active | DNA polymerase iota (Homo sapiens), Q9UNA4
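Fluorescent replication assay read twice, at 0 min and 10 min after adding 50 nM (final) substrate. Enzyme (10 nM) and compounds were first incubated 15 min at room temperature; enzyme-free buffer wells were negative controls.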
12-LOX inh: Primary qHTS assay for inhibitors of human arachidonate 12S-lipoxygenase (ALOX12): Round 2; Polyunsaturated fatty acid lipoxygenase ALOX12 (Homo sapiens), P18054; purified 12hLO, xylenol orange hydroperoxide absorbance; Potency, µM (doses to about 108 µM), most hits filed as inhibitors; 1.1% of 580,000 active; AID 1671190, 2021
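Purified human 12hLO at 150 nM in 25 mM Hepes, 0.01% Triton X-100, pH 7.0, preincubated 15 min at room temperature with compound. Reaction started with 40 uM arachidonic acid, 30 min at room temperature. Hydroperoxide measured by Fe-xylenol orange, 573/405 nm absorbance ratio.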
Pol beta inh: qHTS Assay for Inhibitors of DNA Polymerase Beta; P06746; Pol beta primer extension/strand displacement, fluorescence kinetic; Potency, µM (doses to about 114 µM), usual class: inhibitors; 1.3% of 340,000 active
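Homogeneous kinetic assay of primer extension and strand displacement by 10 nM Pol beta, preincubated 15 min at room temperature with compound before 50 nM substrate (final) was added. Read at 0 and 10 min; four-parameter Hill fit.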
POLH inh: qHTS for Inhibitors of Polymerase Eta | DNA polymerase eta (Homo sapiens), Q9Y253 | recombinant Pol eta, fluorescent DNA replication assay | Potency, µM (doses to about 114 µM), most hits filed as inhibitors | 1.2% of 390,000 active | AID 588591, 2011
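Pol eta (10 nM) was preincubated with compounds for 15 min at room temperature, after which fluorescent replication substrate (50 nM final) was added to start the reaction. Fluorescence was read kinetically at 0 and 10 min.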
Numbers stand for hits; - = inactive; ? = inconclusive; . = no result shown; [ ] = another dose, or the depositor's remark. In the library only some 2.9% were active in any assay of this set; here they are far more common. Unless noted, the call rests on the fitted dose curve; in most records, active means well fitted inhibition curve with a large enough effect; inconclusive means small, poorly fitted or top-dose-only effect, or another doubt; inactive means no such curve, though single readings can be large or run the other way.

SMILES	PI5P4Ka inh	Pol kappa inh	Pol iota inh	12-LOX inh	Pol beta inh	POLH inh
O=C(O)c1ccccc1NC(=S)NC(=O)c1cccc2ccccc12	-	-	-	20µM	-	-
C#Cc1ccc([C@@H]2C=C(C(=O)NCc3ccccc3)O[C@H](OCCCCO)C2)cc1	-63.8	?	50.1µM	-	.	44.7µM
Cc1nc(-c2ccc(C(=O)N3CCOCC3)cc2)cs1	-	-	-	-	-	-
N#CCCNC(=O)COC(=O)c1ccccc1-c1ncc(-c2ccc(F)cc2)o1	.	.	.	-	.	.
O=c1c(O[C@@H]2O[C@H](CO)[C@@H](O)[C@H](O)[C@H]2O)c(-c2ccc(O)c(O)c2)oc2cc(O)cc(O)c12	.	.	.	.	1.78µM	.
CC(C)CN1C(=O)/C(=C/c2ccco2)NC1=S	-	-	-	28µM	?	-
COc1cccc(/C=C2/C(=O)NN(c3ccccc3)C2=O)c1	-	-	-	.	-	-
COc1cccc2cc(-c3nc(-c4ccc(Cl)cc4)no3)c(=O)oc12	.	.	.	-	.	.
CCN(CC)S(=O)(=O)c1cc(C)ccc1N	.	.	.	-	.	.
CCOc1ccccc1NC(=O)CSc1nc2ccsc2c(=O)[nH]1	.	.	.	-	.	.
CCOc1cc(CNc2ccc3c(c2)CCC3)ccc1O	-	-	?	-	-	-
CCc1ccc(-n2nnnc2SCC(=O)Nc2ccc(NC(C)=O)cc2)cc1	-	-	-	-	-	-
CCCSc1cc(NCCOC(=O)CCC)c([N+](=O)[O-])c2nonc12	-	-	-	?	-	-
Clc1ccccc1C1(c2ccnc(NCCc3cccnc3)n2)CCNCC1	.	.	.	20µM	.	.
CC/C(C)=N/Nc1nc2c(c(=O)[nH]c(=O)n2C)n1Cc1ccccc1	-	-	16µM	?	?	?
COc1ccc(/C=N/NC(=O)c2ccc(NC(=O)c3cccc([N+](=O)[O-])c3)cc2)c(C(=O)O)c1OC	?	-	?	-	71µM	79µM
O=C(/C=C/c1ccccc1)Nc1cc(NC(=O)/C=C/c2ccccc2)cc(C(=O)O)c1	-56	-	-	?	-	50µM
O=C1NCc2ccccc2CC12CCN(Cc1ccc(Br)cc1)C2 (configuration not stated)	.	.	.	28µM	.	.
COc1ccc(-c2noc(Nc3ccc(OC)c(OC)c3)n2)cc1	.	.	.	-	.	.
CCCC[C@]12Cc3cc(OC)c(OC)cc3C(O1)c1c(cc(-c3ccccc3)oc1=O)O2	.	.	.	.	-[22.9 µM]	.
C[S+](=O)([O-])N1CC2(CCN(Cc3ccc(Cl)cc3)C2)Cc2ccccc21 (configuration not stated)	.	.	.	45µM	.	.
O=C1C(Cl)=C(Nc2ccccc2)C(=O)c2ccccc21	-	-	-	-	-	-
Cc1cc(C)c2c(=O)n(CC(=O)Nc3ccccc3Cl)c(=O)n(C)c2n1	.	.	.	-	.	.
CCCCCCCCCC[N+](C)(C)CC/C=C1/c2ccccc2Sc2ccc(Cl)cc21	-	-	-	.	40µM	-
O=C(O)C/C(=C/c1cccc(/C=C(/CC(=O)O)c2nc3ccccc3o2)c1)c1nc2ccccc2o1	.	.	.	-	.	.
SMILES	PI5P4Ka inh	Pol kappa inh	Pol iota inh	12-LOX inh	Pol beta inh	POLH inh
COC(=O)c1sc(-c2ccccc2)cc1NC(=O)C1CC1	-	-	-	-	-	?
N#CC1=C(N)SC(N)=C(C#N)C1CCc1ccccc1	-84	?	-	-	-	-
N#Cc1nc(-c2ccco2)oc1N1CCN(Cc2ccc(Br)cc2)CC1	.	.	.	-	.	.
O=C1C=CC(=O)N1Cc1ccccc1	-86	-	-	-	-	-
CCOC(=O)c1c(NC(=O)C2C3C=CC(C3)C2(C)C(=O)O)sc2c1CCCC2 (configuration not stated)	-	?	-	-	22µM	20µM
COc1ccc(-c2nc3cc(NC(=O)C(C)C)ccc3o2)cc1Cl	.	.	.	-	.	.
COC(=O)[C@@]1(Sc2ccc(C)cc2)CC(=O)N[C@@H]1c1ccco1	-	.	.	39.8µM	.	.
S=C(Nc1ccc(Cl)c(Cl)c1)N1CCCC1	-	-	-	-	-	-
CN(C)/C=C/C(=O)c1cnc(-c2ccc(Cl)cc2)s1	-	-	-	32µM	-	-
O=C(CSc1nnc(-c2ccco2)c(-c2ccco2)n1)c1ccccc1	?	79µM	18µM	28µM	-	35µM
COc1ccc(C(=O)CSc2nnc(-c3cc(C)on3)o2)cc1	-	-	-	-	11.2µM	-
CC(=O)Nc1ccc(-c2csc(NC(C)(C)C)n2)c(F)c1	.	.	.	11.2µM	.	.
Cc1ccc(-c2cc(C(=O)Nc3cccc(S(=O)(=O)N(C)C)c3)c3ccccc3n2)o1	-	-	-	6.3µM	-	-
COCCN1C(=O)c2ccccc2C(C(=O)Nc2nnc(CC(C)C)s2)C12CCCC2 (configuration not stated)	.	.	.	-	.	.
CCCN(CCC)CCCNC(=O)c1cc2c(-c3ccc(Cl)cc3)nn(C)c2s1	.	-	-	-	20µM	-
Clc1ccc(Nc2ncnc3c2cnn3-c2ccccc2)cc1	.	-	-	25µM	-	-
CC(/C=N/n1c(-c2ccc(C)cc2)n[nH]c1=S)=C\c1ccco1	-	-	-	?	-	?
CC(Sc1nc2ccccc2o1)C(=O)C12CC3CC(CC(C3)C1)C2 (configuration not stated)	.	.	.	-	.	.
Cc1ccc(NS(=O)(=O)c2ccc(C(=O)NNC(=O)c3ccccc3O)cc2)cc1	-	-	-	45µM	.	-
O=C(c1ccc([N+](=O)[O-])cc1)c1cc2ccc(O)cc2oc1=O	?	-	-	?	-	-
N=C1/C(=C\c2ccc(SCc3ccccc3)o2)C(=O)N=C2SC=NN12	-	-	-	-	?	-
COc1cc(OC)cc(C(=O)Nc2ccc(NC(=O)c3ccco3)c(Cl)c2)c1	-	-	25µM	-	?	?
Cc1ccc(-c2csc(N3CCN(c4ccc5nc(-c6ccncc6)n(CCN6CCCCC6)c5c4)CC3)n2)cc1	?	-	-	.	-	-
C=C(c1cccc2ccccc12)P(=O)(O)O	-	-	-	13µM	-	-
N#CCSc1nnc(N)s1	-	-	-	-	-	-
CC1=NN(c2ccc(Cl)cc2)C(=O)C1	-	-	2.5µM	-	-	-

Assay outcomes from PubChem BioAssay.
